Source: the supplement of paper PMC10037445
± gives the standard deviation of the averaged measurements. The full ranking holds about 2,900 compounds; the median of “NF-kB SEAP reporter activity, fold change vs agonist alone” is about 0.99, and the highest 2% start at about 2.6. Many of the other results were omitted from the sample, so the highest values are more common in it than they were.

Tests used:
[1] = system: RAW-Dual; experiment: NF-kB SEAP reporter activity, fold change vs agonist alone; higher = enhanced NF-kB activity
How it was run: (§1)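 RAW-Dual macrophages (50,000 cells/well in DMEM, 384-well plates) received 50 nL of library stock by pin tool, then a PRR agonist 1 h later, and were kept at 37 °C, 5% CO2. After 20 hours, supernatant was read for IRF by QuantiLuc luminescence and for NF-κB by QuantiBlue absorbance at 620 nm. Reporter activity is fold change over agonist-alone wells. Cytotoxic wells had IncuCyte confluency below 70% of agonist controls in both mask sets.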

[2] = system: RAW-Dual; experiment: NF-kB SEAP reporter activity, fold change vs agonist alone; cytotoxicity flag (confluency mask): cytotoxic (confluency <70% of control); higher = enhanced NF-kB activity
How it was run: as §1

[3] = system: RAW-Dual; experiment: NF-kB SEAP reporter activity, fold change vs agonist alone; cytotoxicity flag (confluency mask): not cytotoxic; higher = enhanced NF-kB activity
How it was run: as §1

[4] = library stock concentration (final ~1000-fold dilution): 10 mM, cytotoxicity flag (confluency mask): cytotoxic (confluency <70% of control), agonist: MPLA (TLR4) […]
[5] = agonist: ODN 1826 (TLR9) 0.5 ug/mL
[6] = agonist: Pam2CSK4 (TLR2/6) 0.1 ug/mL
[7] = agonist: Pam3CSK4 (TLR2/1) 0.1 ug/mL
[8] = library stock concentration (final ~1000-fold dilution): 10 mM, cytotoxicity flag (confluency mask): not cytotoxic, agonist: Imiquimod (TLR7) […]
[9] = library stock concentration (final ~1000-fold dilution): 10 mM, cytotoxicity flag (confluency mask): not cytotoxic, agonist: MPLA (TLR4) […]
[10] = library stock concentration (final ~1000-fold dilution): 10 mM, cytotoxicity flag (confluency mask): cytotoxic (confluency <70% of control), agonist: Imiquimod (TLR7) […]

C=CC(=O)Nc1cc(Nc2nccc(-c3cn(C)c4ccccc34)n2)c(OC)cc1N(C)CCN(C)C.CS(=O)(=O)O
NF-kB SEAP reporter activity [1, 4]: 1.91

C=CC(=O)Nc1cc(Nc2nccc(-c3cn(C)c4ccccc34)n2)c(OC)cc1N(C)CCN(C)C.CS(=O)(=O)O (library stock concentration (final ~1000-fold dilution): 10 mM)
NF-kB SEAP reporter activity ([2]; agonist: LPS (TLR4) 0.1 ug/mL): 2.39
NF-kB SEAP reporter activity [2, 5]: 0.214
NF-kB SEAP reporter activity [2, 6]: 1.28
NF-kB SEAP reporter activity [2, 7]: 0.898

O=[N+]([O-])c1ccc(Nc2ccccc2-c2ccccc2)c2nonc12 (library stock concentration (final ~1000-fold dilution): 10 mM)
NF-kB SEAP reporter activity ([3]; agonist: LPS (TLR4) 0.1 ug/mL): 2.02
NF-kB SEAP reporter activity [3, 5]: 1.02
NF-kB SEAP reporter activity [3, 6]: 0.555
NF-kB SEAP reporter activity [3, 7]: 0.754

O=[N+]([O-])c1ccc(Nc2ccccc2-c2ccccc2)c2nonc12
NF-kB SEAP reporter activity [1, 8]: 0.973
NF-kB SEAP reporter activity [1, 9]: 1.33

CC(C)(C)C(=O)N1N=CCC1c1ccccc1 (stereo not drawn) (library stock concentration (final ~1000-fold dilution): 10 mM)
NF-kB SEAP reporter activity ([3]; agonist: LPS (TLR4) 0.1 ug/mL): 1.02 ± 0.095
NF-kB SEAP reporter activity [3, 5]: 0.9171 ± 0.0045
NF-kB SEAP reporter activity [3, 6]: 0.983 ± 0.09
NF-kB SEAP reporter activity [3, 7]: 1.3 ± 0.015

CC(C)(C)C(=O)N1N=CCC1c1ccccc1 (stereo not drawn)
NF-kB SEAP reporter activity [1, 8]: 0.871 ± 0.094
NF-kB SEAP reporter activity [1, 9]: 1.025 ± 0.0035

O=C(C=Cn1cnc(-c2cc(C(F)(F)F)cc(C(F)(F)F)c2)n1)NNc1cnccn1 (library stock concentration (final ~1000-fold dilution): 10 mM)
NF-kB SEAP reporter activity ([3]; agonist: LPS (TLR4) 0.1 ug/mL): 0.255
NF-kB SEAP reporter activity [3, 5]: 0.841
NF-kB SEAP reporter activity [3, 6]: 0.42
NF-kB SEAP reporter activity [3, 7]: 0.428

O=C(C=Cn1cnc(-c2cc(C(F)(F)F)cc(C(F)(F)F)c2)n1)NNc1cnccn1
NF-kB SEAP reporter activity [1, 8]: 1.41
NF-kB SEAP reporter activity [1, 9]: 0.523

Cc1ccc(NC(=O)c2ccc(CN3CCC(N(C)C)C3)c(C(F)(F)F)c2)cc1Nc1nccc(-c2cncnc2)n1 (stereo not drawn)
NF-kB SEAP reporter activity [1, 10]: 2.42
NF-kB SEAP reporter activity [1, 4]: 1.36

Cc1ccc(NC(=O)c2ccc(CN3CCC(N(C)C)C3)c(C(F)(F)F)c2)cc1Nc1nccc(-c2cncnc2)n1 (stereo not drawn) (library stock concentration (final ~1000-fold dilution): 10 mM)
NF-kB SEAP reporter activity ([2]; agonist: LPS (TLR4) 0.1 ug/mL): 0.247
NF-kB SEAP reporter activity [2, 5]: 0.833
NF-kB SEAP reporter activity [2, 6]: 1.4
NF-kB SEAP reporter activity [2, 7]: 1.16

Cc1nc(NC(=O)N2CCCC2C(N)=O)sc1-c1ccnc(C(C)(C)C(F)(F)F)c1 (stereo not drawn) (library stock concentration (final ~1000-fold dilution): 10 mM)
NF-kB SEAP reporter activity ([3]; agonist: LPS (TLR4) 0.1 ug/mL): 1.65
NF-kB SEAP reporter activity [3, 5]: 1.78
NF-kB SEAP reporter activity [3, 6]: 1.43
NF-kB SEAP reporter activity [3, 7]: 1.09

Cc1nc(NC(=O)N2CCCC2C(N)=O)sc1-c1ccnc(C(C)(C)C(F)(F)F)c1 (stereo not drawn)
NF-kB SEAP reporter activity [1, 8]: 1.35
NF-kB SEAP reporter activity [1, 9]: 1.13

C=CC(=O)Nc1cccc(C)c1Nc1ncc2cc(-c3c(Cl)c(OC)cc(OC)c3Cl)ccc2n1
NF-kB SEAP reporter activity ([1]; library stock concentration (final ~1000-fold dilution): 2 mM, cytotoxicity flag (confluency mask): not cytotoxic, agonist: Imiquimod (TLR7) […]): 1.08
NF-kB SEAP reporter activity ([1]; library stock concentration (final ~1000-fold dilution): 2 mM, cytotoxicity flag (confluency mask): not cytotoxic, agonist: MPLA (TLR4) […]): 1.2

C=CC(=O)NC1CCOCC1Nc1ncc2cc(-c3c(Cl)c(OC)cc(OC)c3Cl)ccc2n1 (stereo not drawn) (library stock concentration (final ~1000-fold dilution): 10 mM)
NF-kB SEAP reporter activity ([3]; agonist: LPS (TLR4) 0.1 ug/mL): 0.691
NF-kB SEAP reporter activity [3, 5]: 0.827
NF-kB SEAP reporter activity [3, 6]: 0.34
NF-kB SEAP reporter activity [3, 7]: 0.478

C=CC(=O)Nc1cccc(C)c1Nc1ncc2cc(-c3c(Cl)c(OC)cc(OC)c3Cl)ccc2n1 (library stock concentration (final ~1000-fold dilution): 2 mM)
NF-kB SEAP reporter activity ([3]; agonist: LPS (TLR4) 0.1 ug/mL): 1.04
NF-kB SEAP reporter activity [3, 5]: 1.08
NF-kB SEAP reporter activity [3, 6]: 0.531
NF-kB SEAP reporter activity [3, 7]: 0.89

C=CC(=O)N1CCN(CCCn2c(=O)c(-c3c(Cl)c(OC)cc(OC)c3Cl)cc3cnc(NC)nc32)CC1 (library stock concentration (final ~1000-fold dilution): 10 mM)
NF-kB SEAP reporter activity ([3]; agonist: LPS (TLR4) 0.1 ug/mL): 3.2
NF-kB SEAP reporter activity [3, 5]: 1.05
NF-kB SEAP reporter activity [3, 6]: 0.933
NF-kB SEAP reporter activity [3, 7]: 1.15

C=CC(=O)NC1CCOCC1Nc1ncc2cc(-c3c(Cl)c(OC)cc(OC)c3Cl)ccc2n1 (stereo not drawn)
NF-kB SEAP reporter activity [1, 8]: 0.68
NF-kB SEAP reporter activity [1, 9]: 0.869

C=CC(=O)N1CCN(CCCn2c(=O)c(-c3c(Cl)c(OC)cc(OC)c3Cl)cc3cnc(NC)nc32)CC1
NF-kB SEAP reporter activity [1, 8]: 0.952
NF-kB SEAP reporter activity [1, 9]: 1.23

CC(C)(C)NC(=O)C1CCC2C3CCC4NC(=O)C=CC4(C)C3CCC12C (stereo not drawn) (library stock concentration (final ~1000-fold dilution): 10 mM)
NF-kB SEAP reporter activity ([3]; agonist: LPS (TLR4) 0.1 ug/mL): 0.988
NF-kB SEAP reporter activity [3, 5]: 0.946
NF-kB SEAP reporter activity [3, 6]: 0.943
NF-kB SEAP reporter activity [3, 7]: 0.998

CC(C)(C)NC(=O)C1CCC2C3CCC4NC(=O)C=CC4(C)C3CCC12C (stereo not drawn)
NF-kB SEAP reporter activity [1, 8]: 0.218
NF-kB SEAP reporter activity [1, 9]: 1.07

COc1ccc(-c2oc3c(CC=C(C)C)c(O)cc(O)c3c(=O)c2OC2OC(C)C(O)C(O)C2O)cc1 (stereo not drawn)
NF-kB SEAP reporter activity [1, 10]: 1.82
NF-kB SEAP reporter activity [1, 4]: 1.45

COc1ccc(-c2oc3c(CC=C(C)C)c(O)cc(O)c3c(=O)c2OC2OC(C)C(O)C(O)C2O)cc1 (stereo not drawn) (library stock concentration (final ~1000-fold dilution): 10 mM)
NF-kB SEAP reporter activity ([2]; agonist: LPS (TLR4) 0.1 ug/mL): 2.22
NF-kB SEAP reporter activity [2, 5]: 0.553
NF-kB SEAP reporter activity [2, 6]: 0.251
NF-kB SEAP reporter activity [2, 7]: 0.457

CSC1(C(=O)Nc2ccc3[nH]nc(-c4ccc(OC(C)C)nc4)c3c2)CCN(CC(=O)N2CC=C(c3ccc(-c4ncn(C)n4)cc3)CC2)C1 (stereo not drawn)
NF-kB SEAP reporter activity [1, 8]: 0.202
NF-kB SEAP reporter activity [1, 9]: 0.321

CSC1(C(=O)Nc2ccc3[nH]nc(-c4ccc(OC(C)C)nc4)c3c2)CCN(CC(=O)N2CC=C(c3ccc(-c4ncn(C)n4)cc3)CC2)C1 (stereo not drawn) (library stock concentration (final ~1000-fold dilution): 10 mM)
NF-kB SEAP reporter activity ([3]; agonist: LPS (TLR4) 0.1 ug/mL): 0.407
NF-kB SEAP reporter activity [3, 5]: 0.343
NF-kB SEAP reporter activity [3, 6]: 0.0837
NF-kB SEAP reporter activity [3, 7]: 0.136

CC(C)(C)c1nc(-c2ccc(NC(=O)Nc3cccc(C(F)(F)F)c3)c3ccccc23)c2c(N)nccn12
NF-kB SEAP reporter activity [1, 10]: 0.139
NF-kB SEAP reporter activity [1, 4]: 0.252
